Experimental data published in PubChem BioAssay (Tox21).
Inconclusive results are not listed. The source made the active and inactive calls. The call rests on the fitted dose curve; in most records, active means well fitted curve in the direction sought with a large enough effect in the repeat runs; inconclusive means weak or mixed curves; inactive means no such curve, though single readings can be large; an effect the other way counts as inactive or inconclusive.

Tests used:
[1] = A CellTox Green Cytotoxicity Assay to monitor cytotoxicity in HEK293 cells - 40 hour (AID 1224871); further: nearly all actives have a fitted effect of over 45% in size
Summary of the method: (§1)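 Cells (HEK293, 600/well) and dye reagent are dispensed together. After 5 h at 37 C, 23 nL compound is pinned in. Plates stay at 37 C for 40 h with fluorescence read at 0h, 8h, 16h, 24h, 32h and 40h.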

[2] = qHTS RealTime-Glo MT Cell Viability Assay in HEK293 cells - 16 hour (AID 1224872); further: top concentration of the series differs between compounds; nearly all actives have a fitted effect of over 50% in size
Summary of the method: (§2)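 HEK293 cells seeded with NanoLuc/prosubstrate reagent, rested 5 h at 37 C, then dosed and kept at 37 C up to 40 h. Nonlytic real-time luminescence from viable cells read at 0, 8, 16, 24, 32 and 40 h.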

[3] = qHTS RealTime-Glo MT Cell Viability Assay in HepG2 cells - 8 hour (AID 1224873); further: nearly all actives have a fitted effect of over 55% in size
Summary of the method: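 HepG2 cells mixed with RealTime-Glo MT reagents (NanoLuc plus cell-permeant prosubstrate) were seeded at 600 cells/well, incubated 5 h at 37 C/5% CO2, then pinned with compounds in DMSO; nonlytic luminescence tracked viability during 40 h treatment.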

[4] = qHTS RealTime-Glo MT Cell Viability Assay in HEK293 cells - 40 hour (AID 1224874); conditions: RealTime-Glo luminescence; max response: stronger effect = lower value; further: nearly all actives have a fitted effect of over 50% in size
Summary of the method: (§3)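 Real-time viability in HEK293: signal arises when living cells convert a prosubstrate for NanoLuc in the medium, so luminescence tracks viable cell number. Compound (23 nL, DMSO) added 5 h post-seeding; kinetic reads at 0–40 h, 37 C.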

[5] = A CellTox Green Cytotoxicity Assay to monitor cytotoxicity in HEK293 cells - 24 hour (AID 1224875); further: series mostly up to about 77 µM; nearly all actives have a fitted effect of over 45% in size
Summary of the method: as §1

[6] = A CellTox Green Cytotoxicity Assay to monitor cytotoxicity in HepG2 cells - 16 hour (AID 1224876); further: nearly all actives have a fitted effect of over 45% in size
Summary of the method: (§4)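 Cells and non-lytic dye reagent are dispensed together (600 HepG2 cells/well) and incubated 5 h before DMSO compound transfer. Kinetic fluorescence is then recorded in the same wells during 40 h at 37 C.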

[7] = qHTS RealTime-Glo MT Cell Viability Assay in HepG2 cells - 32 hour (AID 1224877); further: nearly all actives have a fitted effect of over 55% in size
Summary of the method: (§5)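 HepG2 cells (600/well) were dispensed with RealTime-Glo reagents, incubated 5 h at 37 °C, then treated with compounds in DMSO for up to 40 h. Nonlytic NanoLuc luminescence reflecting viable cells was read at each stated time point.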

[8] = A CellTox Green Cytotoxicity Assay to monitor cytotoxicity in HepG2 cells - 24 hour (AID 1224878); further: nearly all actives have a fitted effect of over 45% in size
Summary of the method: as §4

[9] = A CellTox Green Cytotoxicity Assay to monitor cytotoxicity in HepG2 cells - 40 hour (AID 1224879); further: nearly all actives have a fitted effect of over 40% in size
Summary of the method: as §4

[10] = qHTS RealTime-Glo MT Cell Viability Assay in HEK293 cells - 0 hour (AID 1224880)
Summary of the method: as §3

[11] = A CellTox Green Cytotoxicity Assay to monitor cytotoxicity in HEK293 cells - 32 hour (AID 1224881); further: nearly all actives have a fitted effect of over 40% in size
Summary of the method: as §1

[12] = A CellTox Green Cytotoxicity Assay to monitor cytotoxicity in HepG2 cells - 0 hour (AID 1224882); further: nearly all actives have a fitted effect of over 35% in size
Summary of the method: as §4

[13] = A CellTox Green Cytotoxicity Assay to monitor cytotoxicity in HepG2 cells - 32 hour (AID 1224883); further: nearly all actives have a fitted effect of over 50% in size
Summary of the method: as §4

[14] = A CellTox Green Cytotoxicity Assay to monitor cytotoxicity in HEK293 cells - 8 hour (AID 1224884); further: nearly all actives have a fitted effect of over 35% in size
Summary of the method: as §1

[15] = qHTS RealTime-Glo MT Cell Viability Assay in HepG2 cells - 16 hour (AID 1224885); further: nearly all actives have a fitted effect of over 50% in size
Summary of the method: as §5

[16] = qHTS RealTime-Glo MT Cell Viability Assay in HEK293 cells - 24 hour (AID 1224886)
Summary of the method: as §2

[17] = qHTS RealTime-Glo MT Cell Viability Assay in HEK293 cells - 8 hour (AID 1224887)
Summary of the method: as §3

[18] = A CellTox Green Cytotoxicity Assay to monitor cytotoxicity in HEK293 cells - 16 hour (AID 1224888); further: nearly all actives have a fitted effect of over 35% in size
Summary of the method: as §1

[19] = qHTS RealTime-Glo MT Cell Viability Assay in HepG2 cells - 0 hour (AID 1224889); further: nearly all actives have a fitted effect of over 50% in size
Summary of the method: as §5

[20] = A CellTox Green Cytotoxicity Assay to monitor cytotoxicity in HepG2 cells - 8 hour (AID 1224890); further: nearly all actives have a fitted effect of over 45% in size
Summary of the method: as §4
On the % scale 0 is the no-effect control and ±100 the full control effect.

CCCCCCCCCCCCCCCCC(=O)O
inactive: Potency [1] | Potency [2] | outcome [3] | max response [4] 3.49% | Potency [5] | Potency [6] | Potency [7] | Potency [8] | Potency [9] | Potency [10] | Potency [11] | Potency [12] | Potency [13] | Potency [14] | outcome [15] | Potency [16] | Potency [17] | Potency [18] | Potency [19] | Potency [20]

CC(C)Oc1ccccc1O
inactive: Potency [1] | Potency [2] | outcome [3] | max response [4] 2.84% | Potency [5] | Potency [6] | Potency [7] | Potency [8] | Potency [9] | Potency [10] | Potency [11] | Potency [12] | Potency [13] | Potency [14] | outcome [15] | Potency [16] | Potency [17] | Potency [18] | Potency [19] | Potency [20]

CCCOC(C)=O
inactive: Potency [1] | Potency [2] | outcome [3] | max response [4] -1.95% | Potency [5] | Potency [6] | Potency [7] | Potency [8] | Potency [9] | Potency [10] | Potency [11] | Potency [12] | Potency [13] | Potency [14] | outcome [15] | Potency [16] | Potency [17] | Potency [18] | Potency [19] | Potency [20]

O=C(O)c1ccc2cc(O)ccc2c1
inactive: Potency [1] | Potency [2] | outcome [3] | max response [4] -17.3% | Potency [5] | Potency [6] | Potency [7] | Potency [8] | Potency [9] | Potency [10] | Potency [11] | Potency [12] | Potency [13] | Potency [14] | outcome [15] | Potency [16] | Potency [17] | Potency [18] | Potency [19] | Potency [20]

C[Si](C)(C)O[Si](C)(C)O[Si](C)(C)C
inactive: Potency [1] | Potency [2] | outcome [3] | max response [4] 7.13% | Potency [5] | Potency [6] | Potency [7] | Potency [8] | Potency [9] | Potency [10] | Potency [11] | Potency [12] | Potency [13] | Potency [14] | outcome [15] | Potency [16] | Potency [17] | Potency [18] | Potency [19] | Potency [20]

C/C(=C(\CCO)SS/C(CCO)=C(\C)N(C=O)Cc1cnc(C)nc1N)N(C=O)Cc1cnc(C)nc1N
inactive: Potency [1] | Potency [2] | outcome [3] | max response [4] 7.21% | Potency [5] | Potency [6] | Potency [7] | Potency [8] | Potency [9] | Potency [10] | Potency [11] | Potency [12] | Potency [13] | Potency [14] | outcome [15] | Potency [16] | Potency [17] | Potency [18] | Potency [19] | Potency [20]

CCCC1CCCC(=O)O1 (stereo not given)
inactive: Potency [1] | Potency [2] | outcome [3] | max response [4] 0.877% | Potency [5] | Potency [6] | Potency [7] | Potency [8] | Potency [9] | Potency [10] | Potency [11] | Potency [12] | Potency [13] | Potency [14] | outcome [15] | Potency [16] | Potency [17] | Potency [18] | Potency [19] | Potency [20]

O=C(C1CCCCC1)N1CC(=O)N2CCCc3ccccc3C2C1 (stereo not given)
inactive: Potency [1] | Potency [2] | outcome [3] | max response [4] -23.1% | Potency [5] | Potency [6] | Potency [7] | Potency [8] | Potency [9] | Potency [10] | Potency [11] | Potency [12] | Potency [13] | Potency [14] | outcome [15] | Potency [16] | Potency [17] | Potency [18] | Potency [19] | Potency [20]

CCCCCCCCCCCCSC#N
inactive: Potency [1] | Potency [2] | outcome [3] | max response [4] 0.323% | Potency [5] | Potency [6] | Potency [7] | Potency [8] | Potency [9] | Potency [10] | Potency [11] | Potency [12] | Potency [13] | Potency [14] | outcome [15] | Potency [16] | Potency [17] | Potency [18] | Potency [19] | Potency [20]

Cc1ccccc1CCO
inactive: Potency [1] | Potency [2] | outcome [3] | max response [4] 5.71% | Potency [5] | Potency [6] | Potency [7] | Potency [8] | Potency [9] | Potency [10] | Potency [11] | Potency [12] | Potency [13] | Potency [14] | outcome [15] | Potency [16] | Potency [17] | Potency [18] | Potency [19] | Potency [20]

C1CCN(CN2CCCCC2)CC1
inactive: Potency [1] | Potency [2] | outcome [3] | max response [4] 7.66% | Potency [5] | Potency [6] | Potency [7] | Potency [8] | Potency [9] | Potency [10] | Potency [11] | Potency [12] | Potency [13] | Potency [14] | outcome [15] | Potency [16] | Potency [17] | Potency [18] | Potency [19] | Potency [20]

CC(C)NC(=O)c1ccccc1N
inactive: Potency [1] | Potency [2] | outcome [3] | max response [4] 0.226% | Potency [5] | Potency [6] | Potency [7] | Potency [8] | Potency [9] | Potency [10] | Potency [11] | Potency [12] | Potency [13] | Potency [14] | outcome [15] | Potency [16] | Potency [17] | Potency [18] | Potency [19] | Potency [20]

CCOc1ccc(NC(C)=O)cc1N
inactive: Potency [1] | Potency [2] | outcome [3] | max response [4] 3.81% | Potency [5] | Potency [6] | Potency [7] | Potency [8] | Potency [9] | Potency [10] | Potency [11] | Potency [12] | Potency [13] | Potency [14] | outcome [15] | Potency [16] | Potency [17] | Potency [18] | Potency [19] | Potency [20]
